# PubChem BioAssay (NCATS)
# Results filed as inconclusive are left out. Entries that show only a call come without a potency. Calls of active or inactive are those of the source. The call rests on the fitted dose curve; in most records, active means well fitted curve in the direction sought with a large enough effect; inconclusive means small, poorly fitted or top-dose-only effect, or another doubt; inactive means no such curve, though single readings can be large; an effect the other way counts as inactive or inconclusive.
# Tests used:
# [1] = system: Zika virus NS2B-NS3 protease (linked construct); assay: Primary screen NINDS Rhodamine qHTS for Zika virus inhibitors (AID 1347160); further: nearly all actives have a fitted effect of over 55% in size; further: potency means the concentration at half of the fitted maximal effect
# Procedure, shortened: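 Each compound, titrated, sat 15 min with 25 nM linked protease before 1.5 microM Rhodamine110 substrate went in. Fluorescence gain over the next 15 min, in pH 8.0 Tris with Tween 20, gave Hill-fitted curves.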
# [2] = OV-KATE Cancer Cell Toxicity qHTS against the NCATS CANVASS Library (AID 1347345); further: potency means the concentration at half of the fitted maximal effect
# Procedure, shortened: (§1)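 Following a 4 h pre-incubation of 1000 seeded cells, compounds were pinned in an 11-pnt dilution series and left for 72 h; viability then came from CellTiter-Glo.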
# [3] = HPAF-II Cancer Cell Toxicity qHTS against the NCATS CANVASS Library (AID 1347346); further: nearly all actives have a fitted effect of over 55% in size; further: potency means the concentration at half of the fitted maximal effect
# Procedure, shortened: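 First, HPAF-II cells are plated (1000 cells/well) and held 4 h at 37 degrees C. Next, compounds are pin-transferred as an 11-point series. After 72 h, CellTiter-Glo is added and luminescence measured.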
# [4] = UWB1.289 Cancer Cell Toxicity qHTS against the NCATS CANVASS Library (AID 1347347); further: nearly all actives have a fitted effect of over 60% in size; further: potency means the concentration at half of the fitted maximal effect
# Procedure, shortened: as §1
# [5] = OV-SAHO Cancer Cell Toxicity qHTS against the NCATS CANVASS Library (AID 1347348); further: nearly all actives have a fitted effect of over 55% in size; further: potency means the concentration at half of the fitted maximal effect
# Procedure, shortened: as §1
# [6] = Panc-1005 Cancer Cell Toxicity qHTS against the NCATS CANVASS Library (AID 1347349); further: nearly all actives have a fitted effect of over 60% in size; further: potency means the concentration at half of the fitted maximal effect
# Procedure, shortened: as §1
# [7] = SW1088 Cancer Cell Toxicity qHTS against the NCATS CANVASS Library (AID 1347350); further: nearly all actives have a fitted effect of over 75% in size; further: potency means the concentration at half of the fitted maximal effect
# Procedure, shortened: as §1
# [8] = COV-362 Cancer Cell Toxicity qHTS against the NCATS CANVASS Library (AID 1347352); further: potency means the concentration at half of the fitted maximal effect
# Procedure, shortened: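 First, 1000 cells go into each well and rest for 4 hours. Next, an 11-point dilution range is pinned in. Plates then incubate 72 hours before CellTiter-Glo addition and luminescence reading.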
# [9] = HEK293 18hr Apoptosis Induction qHTS against the NCATS CANVASS Library (AID 1347357); further: potency means the concentration at half of the fitted maximal effect
# Procedure, shortened: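 HEK293 cells (500/well, DMEM + 10% FBS) treated with an 11-point series for 18 h at 37 degrees C. Caspase-3/7 activity read by Caspase-Glo luminescence after 15 min at room temperature.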
# [10] = HEK293 24hr Apoptosis Induction qHTS against the NCATS CANVASS Library (AID 1347359); further: potency means the concentration at half of the fitted maximal effect
# Procedure, shortened: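 HEK293 cells, 500 per well, exposed to an 11-point compound series for 24 hours at 37 degrees C. Caspase 3/7 activity read by Caspase-Glo luminescence (DEVD substrate) after 15 min at room temperature.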
# [11] = KB-3-1 Cancer Cell Toxicity qHTS against the NCATS CANVASS Library (AID 1347366); further: nearly all actives have a fitted effect of over 75% in size; further: potency means the concentration at half of the fitted maximal effect
# Procedure, shortened: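 KB-3-1 cells (500/well) in DMEM with 10% FBS were exposed to compounds for 72 h at 37C. Viability was read by CellTiter-Glo luminescence.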
# [12] = qHTS for ATAD5 Agonist screened against the NCATS CANVASS Library (AID 1347367);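 further: luciferase reporter driven by ATAD5 which rises upon DNA damage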
# Procedure, shortened: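 Luciferase reporter under ATAD5 control, stably integrated in HEK293T cells (2000/well). Compounds (11 points) incubated 16 h at 37C; viability read first by CellTiter-Fluor, then luminescence reporting ATAD5 activation. MMS positive control.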
# [13] = MCF7 Cancer Cell Toxicity qHTS against the NCATS CANVASS Library (AID 1347369); further: potency means the concentration at half of the fitted maximal effect
# Procedure, shortened: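 MCF7 cells (500/well) were exposed 72 h at 37 °C to compounds in an 11-point series. Viability was read as ATP content by CellTiterGlo luminescence.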
# [14] = J3T Cancer Cell Toxicity qHTS against the NCATS CANVASS Library (AID 1347371); further: potency means the concentration at half of the fitted maximal effect
# Procedure, shortened: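 Luminescence from CellTiterGlo, reporting cellular ATP, serves as the viability measure after 72 hr compound treatment of J3T canine glioma cells seeded at 500 cells/well.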
# [15] = target: Nuclear receptor subfamily 1 group I member 3 (Homo sapiens) (UniProt Q14994); assay: qHTS for Constitutive Androstane Receptor (CAR) Agonist screened against the NCATS CANVASS Library (AID 1347373);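 further: every well also contained 1.5 µM PK11195 alongside the test compound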
# Chain of Nuclear receptor subfamily 1 group I member 3 (Homo sapiens) (Q14994 whole entry, looked up): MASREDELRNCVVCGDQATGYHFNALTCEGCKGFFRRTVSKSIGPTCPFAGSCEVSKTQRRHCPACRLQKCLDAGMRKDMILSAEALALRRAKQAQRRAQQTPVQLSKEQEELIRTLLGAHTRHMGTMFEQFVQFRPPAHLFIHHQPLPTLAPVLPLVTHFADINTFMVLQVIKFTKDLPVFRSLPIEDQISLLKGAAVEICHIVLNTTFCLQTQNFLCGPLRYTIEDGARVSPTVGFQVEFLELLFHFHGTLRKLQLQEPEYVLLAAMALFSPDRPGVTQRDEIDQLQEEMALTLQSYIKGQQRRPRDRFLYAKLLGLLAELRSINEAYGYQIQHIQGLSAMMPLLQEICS
# Procedure, shortened: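 Cells were plated and allowed to attach for 4hr, then dosed with compound in an 11-point series alongside 1.5uM PK11195. After 24hr at 37C, viability was measured fluorometrically and CAR-driven CYP2B6 reporter luminescence was recorded.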
# [16] = 10-beta competent E. coli microbial cell viability qHTS against the NCATS CANVASS Library (AID 1347376); further: series mostly up to about 46 µM
# Procedure, shortened: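 Bacterial suspension diluted to 0.2 OD was dosed with compounds, 11-point series, then held overnight at 37C. BacTiter-Glo reagent was added, and after 20 min at room temperature ATP-dependent luminescence was measured.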
# [17] = qHTS for Inflammasome Signaling Inhibitors: IL-1-beta AlphaLISA screen against the NCATS CANVASS Library (AID 1347379);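 further: human THP-1 cells primed with LPS then triggered with ATP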
# Procedure, shortened: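 Secreted IL-1B from human THP-1 cells quantified by AlphaLISA 16 hr after compound addition (final up to 57.5 uM). A 1 hr compound pretreatment preceded inflammasome activation with 250 ng/mL LPS plus 1.25 mM ATP (final).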
# [18] = Inflammasome Signaling qHTS Counterscreen: IL-1-beta AlphaLISA counterscreen against the NCATS CANVASS Library (AID 1347381);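 further: cell-free check with purified IL-1β in medium and no THP-1 cells; series mostly up to about 57 µM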
# Procedure, shortened: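 Purified IL-1-beta (4 pg/well) + compound, 11-pt conc. series; acceptor beads 6 ug/mL + biotin-Ab 0.6 nM final, 1 h RT; SA-donor 24 ug/ml final, 30 min dark RT; read ex 680/em 615.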
# [19] = Vero-766 cells viability qHTS against the NCATS CANVASS Library: Counterscreen for Zika virus inhibition assay (AID 1347394); further: nearly all actives have a fitted effect of over 60% in size; further: potency means the concentration at half of the fitted maximal effect
# Procedure, shortened: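 Vero 766 cells (1000/well), without Zika virus, were exposed to compounds for 72 h at 37C. Viability was measured by CellTiter Glo luminescence. Media-only wells served as 100% inhibition.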
# [20] = Viability qHTS for inhibitors of the SERCaMP assay screened against the NCATS CANVASS Library (AID 1347400); further: nearly all actives have a fitted effect of over 70% in size; further: potency means the concentration at half of the fitted maximal effect
# Procedure, shortened: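 Seed SH-SY5Y-GLuc SERCaMP MJH297 cells at 1000 per well, incubate 4 h, add compounds across an 11-point range, incubate 48 h at 37C, then add CellTiter-Glo and read luminescence.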
Structure (SMILES),Potency [1],Potency [2],Potency [3],Potency [4],Potency [5],Potency [6],Potency [7],Potency [8],Potency [9],Potency [10],Potency [11],Potency [12],Potency [13],Potency [14],outcome [15],outcome [16],Potency [17],outcome [18],Potency [19],Potency [20]
COc1cc(/C=C/C(=O)O)ccc1O,inactive,inactive,inactive,inactive,inactive,inactive,inactive,inactive,inactive,inactive,inactive,inactive,inactive,inactive,inactive,inactive,inactive,inactive,inactive,inactive
CCCCCCCCCCCCCCC[C@H](O)C[C@@H](O)C[C@@H](O)C[C@@H](O)C[C@@H](O)C[C@H]1CC=CC(=O)O1,44 µM (active),2.11 µM (active),4.21 µM (active),2.11 µM (active),1.49 µM (active),1.88 µM (active),1.49 µM (active),3.34 µM (active),16.6 µM (active),26.4 µM (active),9.35 µM (active),inactive,7.39 µM (active),3.72 µM (active),inactive,inactive,3.06 µM (active),inactive,5.24 µM (active),12 µM (active)
CC1(C)[C@H](Br)CC[C@]23C[C@]4(C)C(=O)CC12C[C@H]34,inactive,inactive,inactive,inactive,inactive,inactive,inactive,inactive,inactive,inactive,inactive,inactive,inactive,inactive,–,inactive,inactive,inactive,inactive,inactive
O=c1cc(-c2ccc(O)cc2)oc2c([C@@H]3OC(CO)[C@H](O)[C@@H](O)[C@H]3O)c(O)cc(O)c12 (stereo partly drawn),17.5 µM (active),inactive,inactive,inactive,inactive,inactive,inactive,inactive,inactive,inactive,inactive,inactive,inactive,inactive,inactive,inactive,inactive,inactive,inactive,inactive
CN1C(=O)[C@]23SS[C@@]1(C)C(=O)N2[C@H]1Nc2ccccc2[C@]1(c1c[nH]c2ccccc12)[C@@H]3O,49.3 µM (active),1.06 µM (active),0.841 µM (active),0.747 µM (active),0.838 µM (active),0.668 µM (active),0.237 µM (active),0.941 µM (active),8.33 µM (active),5.26 µM (active),2.96 µM (active),inactive,3.7 µM (active),1.66 µM (active),inactive,inactive,1.53 µM (active),inactive,6.6 µM (active),2.4 µM (active)
CN1CC[C@]2(c3cccc4c3N[C@@H]3N(C)CC[C@]43[C@@]34CCN(C)[C@@H]3Nc3c([C@]56CCN(C)[C@H]5Nc5ccccc56)cccc34)c3ccccc3N[C@H]12,inactive,8.38 µM (active),8.41 µM (active),4.72 µM (active),3.75 µM (active),6.68 µM (active),18.8 µM (active),5.94 µM (active),inactive,inactive,4.69 µM (active),inactive,2.34 µM (active),2.64 µM (active),inactive,–,24.3 µM (active),–,20.9 µM (active),4.8 µM (active)
CC(C)=CCC[C@@H](C)[C@@H]1CC[C@@]2(C)C[C@H]3C(C)=CC(=O)[C@@H]3/C(C=O)=C\C[C@H]12,44 µM (active),9.41 µM (active),5.95 µM (active),6.66 µM (active),10.6 µM (active),7.49 µM (active),2.66 µM (active),11.8 µM (active),–,26.4 µM (active),10.5 µM (active),inactive,–,–,inactive,inactive,17.2 µM (active),inactive,20.9 µM (active),42.8 µM (active)
C[C@@]12CCC[C@@](C)(C(=O)O)[C@H]1CC[C@]13C[C@H]4C[C@H](O[C@@]4(C)C1)[C@H]32,3.92 µM (active),inactive,inactive,7.47 µM (active),inactive,inactive,inactive,inactive,inactive,inactive,inactive,inactive,inactive,inactive,inactive,inactive,inactive,inactive,inactive,inactive
C=C[C@@]1(C)CC[C@@H]([C@H](C)C(=O)/C=C/C(C)C)O1,inactive,inactive,inactive,inactive,inactive,inactive,inactive,inactive,inactive,inactive,inactive,inactive,inactive,inactive,inactive,inactive,inactive,inactive,inactive,inactive
CCC1=C2CCCN3C(=O)O[C@H]([C@H]1OC(C)=O)[C@H]23,inactive,inactive,inactive,inactive,inactive,inactive,inactive,inactive,inactive,inactive,inactive,inactive,inactive,inactive,inactive,inactive,inactive,inactive,inactive,inactive
C=C1C[C@@]23C=CC(=O)[C@@](C)(CCC(=O)Nc4c(OC5O[C@H](CO)[C@@H](O)[C@H](O)[C@H]5O)ccc(C(=O)O)c4O)C2C[C@@H]1CC3 (stereo partly drawn),39.2 µM (active),inactive,inactive,inactive,inactive,inactive,inactive,inactive,inactive,inactive,inactive,inactive,inactive,inactive,inactive,inactive,inactive,inactive,inactive,–
